# About 3,700 (7%) of roughly 53,000 sequences were called active. Shown is part of a subset that was picked to be rich in actives. Unmarked numbers belong to inactive results.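 The calls were made as follows: active = gene knockdowns whose robust z-score for IL-1 alpha signal is at least 2 or at most -2, so actives lie on both sides; inactive = the rest.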
# Experiment: Components of the Cytosolic LPS Sensing Pathway: Gene Identification via Genome-wide siRNA Screen;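 also: robust z of the log signal after scaling to non-targeting control siRNA wells of the plate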
# Conditions: RAW264.7 macrophages, IL-1a HTRF, actives lie on both sides, screened at 100 nM (by protocol), cells primed 5 h with Pam3CSK4 first
# Summary of the method: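 RAW264.7; siRNA 100 nM final, RNAiMAX, 48h 37 degrees C; Pam3CSK4 5 h; LipidA + TransIT-TKO 24 h; IL-1a HTRF; CellTiter-Glo viability; robust z vs negative-control median.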
row,Sequence,z-score
1,GGAGUAUGGCGAAUUCUAUTT against Hsp90ab1,1.34
2,GGACAGCUUCCGAAACUAUTT against Miox,0.349
3,GGCUAAAUCUCACACUCCATT against Mzb1,-2.18 (active)
4,GGACAAAUCUUUGUUUAGCTT against Plscr3,-0.0965
5,GGCUGAUGAUACUUAAACATT against Vmn1r83,-1.26
6,GGAGAUCUGCUCUAAUUAUTT against Eif1ax,2.21 (active)
7,GCCUUUGAUAAAAGUCCGGTT against Saxo2,-0.93
8,GGCUGAAGCUCGACUGAAGTT against Abcf3,2.35 (active)
9,CCGGUCAAAAUUGAAAAGGTT against Bves,0.666
10,GGUUUUAGUAAACUUCCCATT against Fam76b,-0.692
11,GGGAAACUCAAACUGAUUGTT against 9930104L06Rik,0.0417
12,GCAGACAGCUUCUCACUAUTT against Tmem114,-0.431
13,GGUAUUAAGUUCCUGUAAUTT against Ahcyl2,-1.62
14,GUGCAUGCAGUGUUGUUUUTT against Magea5,0.711
15,GGCCUGGAUGGAAAUUUGCTT against Fabp4,-0.851
16,GGUAGCAGACAGCUACCCUTT against Tnfsf15,0.405
17,CCCAACUUAAAAGUACGUUTT against Hdac5,0.83
18,CCCGGAGAGUCAUUUGUGUTT against Cpsf4,0.435
19,CCCUCAGGACACGUUUUAGTT against Wdsub1,-2.14 (active)
20,CCGGAUGUGCCUUGUCUACTT against Ckap5,-1.58
21,GGCUUUGUCUACACUUUCATT against Olfr1308,-1.02
22,GGGAGAUGUAUGCUUGCUCTT against Evi2a,0.934

row,Sequence,z-score
1,CGAGAAAAACGAUUUACUGTT against Orai2,-0.527
2,CGUGAUUUCAUGCUGUGGCTT against Tal2,-2.19 (active)
3,GGAAGAAAGAGUGUAUCAATT against Idi2,0.487
4,GGACGUGACUCUCAUCAUCTT against Atp2b3,0.929
5,GGUGGAUACACAGGACAAATT against Invs,1.58
6,GGAGUUUGUGAAUAAAUGUTT against Map2k2,0.177
7,GGAGACUAUUUCAUCUACUTT against Tnfsf15,0.347
8,GGGUGCAUCCCAUUCUCUUTT against Pld1,-0.0755
9,GGAUGCUUACGGGAGACGATT against Tmem9,-0.595
10,GGAAAUAAAUGGCAGCAUGTT against H2-T3,1.47
11,CCUUGGACUUGAGUUCCAATT against Ssu2,1.58
12,CGUGGUGAACGAGAUUGAUTT against Kcnab1,1.21
13,GCUACAACAAGACAAAGUCTT against Tada1,1.84
14,GGAACAAGGUAAAAUACAUTT against Nthl1,3.88 (active)
15,GCCUCCAGAACUCACUGCATT against Hes3,-2.04 (active)
16,GGGAAAGAUAAAUGUUUCCTT against Gucy1b1,1.89
17,GCAAGUACGCUGCUCUGUCTT against Eif4b,0.397
18,GGAGUUCAGGUAUCCCUGATT against Nomo1,-0.109
19,GGGAGAAUGUUUUUCUUACTT against Vsig8,-0.956
20,GGUUCACUCUGAAGACACCTT against Pkig,0.0516
21,GGCCUUUAUUCUAUGCAGUTT against Htr3a,1.59
22,GGAACACUGGAAAAAUGUUTT against Ldhc,0.176

row,Sequence,z-score
1,GGCAGAAAACAAGAUAAAGTT against Eif4h,-0.325
2,GGAACAACCACGGAACCCATT against Il1r2,0.335
3,GGUGCUCUCAAGUGGGAUUTT against Gm5114,-2.15 (active)
4,GCCAUACAUAAACUACAAUTT against Gulo,-0.175
5,GGAAAAAUGGUCUGUAAAATT against Adck2,0.508
6,GGUCAAGAAAUGGGCAAGCTT against Arhgdib,1.14
7,GCUCACAGCAGCAUUUUACTT against 1700034H15Rik,-2.48 (active)
8,GGAGAGAAUCAGAGAGAACTT against Akr1c18,0.276
9,CGUAGGACUGAAUCAGCUUTT against Slc13a3,-3.04 (active)
10,UGCUGGUAGACCUAGUAGCTT against Olfr1137,-2.1 (active)
11,GCAAAAGUAGAAGAACAACTT against Ccnt1,-0.172
12,CGGAAAAGAUCCCUAUUGUTT against Adam5,0.373
13,GGCGGAGAGGAAAUCUAUGTT against Mycs,1.4
14,GCAGCAGUGCUUACUUAACTT against Ccdc25,0.212
15,CCGGCAGACCUGUGACAUUTT against Rgs14,0.0166
16,GGAUUAUCAAUGAAUAGCATT against Gabrb2,0.913
17,GCUAUUGUAGUGGUUACUGTT against Vmn2r57,2.21 (active)
18,CGCCUUAUAAUAUACCUAUTT against Clmp,1.12
19,GGACAUGGAGAAAAAGUACTT against Styk1,0.547
20,CCUGCUUUGUAUCUCCUCCTT against Csprs,0.184
21,GCAAGUGAUGAAUGCUUACTT against Ncln,-2.62 (active)
22,GCAGGCAUUCUGCUCUAUATT against Oxgr1,1.01

row,Sequence,z-score
1,GCACCUCCUUAUGUGUCAUTT against Chrm2,0.729
2,CCUCAGCAAAUAUAUGGCATT against Ccdc7b,0.0117
3,GGGCAAGUUUUUUUUUCUUTT against Sf3a2,0.586
4,GGAUCUGACAGCUCAUUUUTT against Casp7,1.01
5,GGACUGAAGAAGUGUGUGGTT against Scgb3a2,1.66
6,GGUUAUUAAGUAGCUUUUCTT against Dtx1,1.64
7,CGAUUCCUUUGUAACGAAATT against Aldh5a1,1.04
8,GGACACAAUCCAGAACCAGTT against Angpt4,-0.189
9,CCCUCCUAUUAGCGCAUUUTT against Osbpl2,-0.239
10,GCUCUACCGUUAAGUUAUUTT against Eif4e2,0.499
11,CCGUCUUCUGCUGUGGAACTT against Ctrc,2.6 (active)
12,GCUAAAGAUGAGCGUACAUTT against Myh10,1.44
13,GGUGAAACGGGAUGUUAACTT against Ppargc1b,-0.102
14,GGUAACAUCUCCAUCAGCCTT against Nxph3,0.34
15,GGUCAAUCUUUGGAGUAUUTT against Stk39,-0.129
16,CGGAGCAUUGGGACAAUUUTT against Olfr690,1.1
17,UUGUUCAAGAGCUAGAGAUTT against Atg2a,0.811
18,GGGAAUGGGUCUUGUAAACTT against Ppat,-1.4
19,GCCUCCAGUAUCAUAAUUGTT against Antxr2,1.26
20,GGGUUUCCUUAUGAGAAAGTT against Mien1,-0.606
21,GGAAGUAUGAAAUUAUCAGTT against Car12,0.0371
22,GGACUAAGAUUUGUGUUAGTT against Ccdc127,2.15 (active)

row,Sequence,z-score
1,GGAAAAUAGGGCGACAAAUTT against Tdrd7,0.673
2,GGCCUUCUAUACUACAGACTT against Hdac1,-1.23
3,GCACAUAGCAUCCACUCCATT against Gm4793,-2.56 (active)
4,GCAUGUGACCUCGUCUUGCTT against Apbb2,-1.04
5,CGGCUUACGCAUGUCUAUGTT against Polr2a,-2.01 (active)
6,GCAGGUCUAAUAAUGGUCATT against Syt12,-0.536
7,CCCAGAACGGGAUGAUUCUTT against Trex2,2.77 (active)
8,GGCAGUGCUGGCAACAAAUTT against Hsd3b5,-0.884
9,CGUUCAGUGUCUGCAGGUUTT against Mrps12,-0.0575
10,GCCGUUUACGUUUAUUGUUTT against Cux2,-0.0356
11,GGAUGGUAACCAUCAUAUUTT against Vmn1r54,-0.887
12,GGACAGACCACACUUCAUGTT against Foxp3,-0.494
13,GGUUCCCAAAGUAGAAGCATT against Dkkl1,-0.231
14,GGCGUGAUAGCUGGACUUATT against Eola1,0.439
15,GGCUGAAAAAAGUGGAGAATT against Sh3bgr,2.12 (active)
16,CCUUCAUUCUCAUGUGACCTT against Psat1,-1.2
17,UGGUUGUAUUAUUCUGUUGTT against Defb38,0.188
18,GGUUUUCCUAAAGUCAACATT against Bfar,-2.24 (active)
19,GGAGAGACUUGAGAUUGUCTT against Ptx3,0.245
20,GCUAUAAUUUGACAGUUAGTT against Lrba,0.0367

# Reference: PubChem BioAssay AID1508600 (Functional Genomics Laboratory (NCATS/FGL), 2020)
